In PubChem BioAssay (Tox21):
Records with an inconclusive call do not appear. The source made the active and inactive calls. Unless noted, the call rests on the fitted dose curve; in most records, active means well fitted curve in the direction sought with a large enough effect in the repeat runs; inconclusive means weak or mixed curves; inactive means no such curve, though single readings can be large; an effect the other way counts as inactive or inconclusive.

Legend:
[1] = molecular target: Androgen receptor (Homo sapiens) (UniProt P10275); assay: qHTS assay to identify small molecule antagonists of the androgen receptor (AR) signaling pathway using the MDA cell line in the presence of 0.5 nM R1881 (AID 1259243); further: nearly all actives have a fitted effect of over 50% in size; further: potency means the concentration at half of the fitted maximal effect
Sequence of Androgen receptor (Homo sapiens) (P10275 whole entry, looked up): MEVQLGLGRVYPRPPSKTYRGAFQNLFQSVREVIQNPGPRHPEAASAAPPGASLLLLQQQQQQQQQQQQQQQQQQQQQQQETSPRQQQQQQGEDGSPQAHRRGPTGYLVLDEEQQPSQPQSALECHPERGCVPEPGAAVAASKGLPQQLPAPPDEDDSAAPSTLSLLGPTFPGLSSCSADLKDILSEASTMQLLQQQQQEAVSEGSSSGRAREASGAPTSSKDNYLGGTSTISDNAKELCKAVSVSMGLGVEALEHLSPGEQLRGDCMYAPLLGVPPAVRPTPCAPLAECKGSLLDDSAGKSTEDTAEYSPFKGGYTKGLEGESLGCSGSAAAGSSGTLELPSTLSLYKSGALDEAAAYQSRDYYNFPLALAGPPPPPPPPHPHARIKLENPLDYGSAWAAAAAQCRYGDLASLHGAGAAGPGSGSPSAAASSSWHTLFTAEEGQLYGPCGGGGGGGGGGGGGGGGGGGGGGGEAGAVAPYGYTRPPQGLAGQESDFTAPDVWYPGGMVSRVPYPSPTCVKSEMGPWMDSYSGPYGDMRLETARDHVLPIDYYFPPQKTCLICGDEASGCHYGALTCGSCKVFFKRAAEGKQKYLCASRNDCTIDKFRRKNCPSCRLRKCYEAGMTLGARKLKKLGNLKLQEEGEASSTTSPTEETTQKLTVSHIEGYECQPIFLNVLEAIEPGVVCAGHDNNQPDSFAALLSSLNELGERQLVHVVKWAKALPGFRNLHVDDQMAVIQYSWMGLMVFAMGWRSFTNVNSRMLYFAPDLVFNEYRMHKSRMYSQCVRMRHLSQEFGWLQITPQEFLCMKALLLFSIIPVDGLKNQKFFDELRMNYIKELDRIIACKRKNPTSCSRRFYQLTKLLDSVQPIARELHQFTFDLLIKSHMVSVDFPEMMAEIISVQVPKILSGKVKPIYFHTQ
Outline: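 Luminescent reporter readout (ONE-Glo, 30 min, room temperature) after 16 hr co-treatment of MDA-kb2 cells with test compounds and 0.5 nM R1881 final, at 37C without CO2. The MMTV-driven luciferase responds to both AR and GR.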

[2] = qHTS assay to identify small molecule HDAC inhibitors (AID 1259364); further: nearly all actives have a fitted effect of over 45% in size; further: potency means the concentration at half of the fitted maximal effect; on activity change, negative = inhibition: top concentration of the series differs between compounds
Outline: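 Luminescence read after 30 min room-temperature HDAC-Glo incubation measures cellular class I/II HDAC activity. Compounds were applied for 2 hr at 37 C to HCT-116 wild-type cells seeded the day before.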

[3] = qHTS assay to identify small molecule HDAC inhibitors - cell viability counter screen (AID 1259365); further: series mostly up to about 92 µM; nearly all actives have a fitted effect of over 50% in size
Outline: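 After overnight seeding at 1,500 cells per well, wild-type HCT-116 cultures took up compounds in DMSO for 2hr at 37 C. Viable cell content came from luminescence with CellTiter-Glo.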

[4] = qHTS assay to identify small molecule agonists of the sonic hedgehog signaling (Shh) pathway (AID 1259368; calls by dose curve; further: nearly all actives have a fitted effect of over 15% in size; further: potency means the concentration at half of the fitted maximal effect;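 on activity change: NIH/3T3-derived 3T3Gli1-Luc cells carrying a stable Gli1-driven firefly luciferase reporter; series mostly up to about 92 µM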)
Outline: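 Luminescence was read after 30 min at room temperature with luciferase reagent. Before that, 3T3Gli1-Luc cells (NIH/3T3 clone, stable Gli1-Luc reporter; 2,000/well) were exposed to compounds for 24 hr at 37C, 5% CO2, compounds being added 4 hr post-plating.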

[5] = molecular target: Estrogen receptor (Homo sapiens) (UniProt P03372); assay: qHTS assay to identify small molecule antagonists of the estrogen receptor alpha (ER-alpha) signaling pathway using the BG1 cell line in the presence of 0.1 nM 17-beta-estradiol (AID 1259244); further: nearly all actives have a fitted effect of over 50% in size; further: potency means the concentration at half of the fitted maximal effect
Sequence of Estrogen receptor (Homo sapiens) (P03372 whole entry, looked up): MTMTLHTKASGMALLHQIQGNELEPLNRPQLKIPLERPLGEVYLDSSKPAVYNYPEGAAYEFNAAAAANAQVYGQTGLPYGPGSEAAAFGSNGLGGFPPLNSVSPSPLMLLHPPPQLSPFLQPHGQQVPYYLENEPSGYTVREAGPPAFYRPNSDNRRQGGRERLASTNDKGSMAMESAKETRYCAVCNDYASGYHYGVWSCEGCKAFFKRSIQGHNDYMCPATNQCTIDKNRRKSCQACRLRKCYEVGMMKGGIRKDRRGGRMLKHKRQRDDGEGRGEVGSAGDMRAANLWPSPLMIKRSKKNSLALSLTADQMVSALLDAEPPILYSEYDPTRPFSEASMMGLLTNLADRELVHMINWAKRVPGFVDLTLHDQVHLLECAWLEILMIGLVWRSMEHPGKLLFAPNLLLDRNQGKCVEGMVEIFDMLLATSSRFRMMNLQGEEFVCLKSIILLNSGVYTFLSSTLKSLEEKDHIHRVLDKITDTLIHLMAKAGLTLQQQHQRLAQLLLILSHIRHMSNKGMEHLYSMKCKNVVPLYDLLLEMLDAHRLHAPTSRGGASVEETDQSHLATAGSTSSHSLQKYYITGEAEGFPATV
Outline: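 Luciferase luminescence (ONE-Glo, 30 min at room temperature) was read after 22 hr at 37C exposure to compounds plus 17beta-estradiol at 0.1 nM final. Cells were VM7Luc4E2 with endogenous ER-alpha and an ERE-driven luciferase, pre-cultured 5 days in hormone-depleted medium.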

[6] = qHTS assay to identify small molecule antagonists of the sonic hedgehog signaling (Shh) pathway - cell viability counter screen (AID 1259367); further: nearly all actives have a fitted effect of over 55% in size; further: potency means the concentration at half of the fitted maximal effect
Outline: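 Viability was read by CellTiter-Fluor fluorescence in the same wells, reagent added 23 hr into compound treatment and incubated 1 hr at 37C. The 3T3 Gli1-Luc reporter cells (2,000/well) received conditioned medium after compound and ran 24 hr.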

[7] = qHTS assay to identify small molecule antagonists of the sonic hedgehog signaling (Shh) pathway (AID 1259369; calls by dose curve; further: nearly all actives have a fitted effect of over 45% in size; further: potency means the concentration at half of the fitted maximal effect)
Outline: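 Antagonist mode: compound added to 3T3 Gli1-Luc cells followed by conditioned-medium stimulation, 24 h at 37 C, 5% CO2. Inhibition taken as loss of Gli1-driven luciferase luminescence.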

[8] = qHTS assay to identify small molecule agonists of the sonic hedgehog signaling (Shh) pathway - cell viability counter screen (AID 1259366); further: nearly all actives have a fitted effect of over 50% in size; further: potency means the concentration at half of the fitted maximal effect
Outline: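 Same-well cytotoxicity read. Gli1-Luc reporter 3T3 cells; compounds 24hr, 37C/5% CO2; CellTiter-Fluor fluorescence.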
On the % scale 0 is the no-effect control and ±100 the full control effect.

C[n+]1c2cc(N)ccc2cc2ccc(N)cc21 (tested in a mixture with another compound)
inactive: Potency [2] | Potency [3] | Potency [4]
active: Potency [1] 13.3 µM

NC(=O)c1nc(-c2cccc(-c3cc(F)ccc3OCC(F)(F)C(F)(F)F)c2)n[nH]1
inactive: Potency [2] | Potency [3] | Potency [6] | Potency [4]
active: Potency [1] 54.5 µM | Potency [5] 54.5 µM | Potency [7] 3.06 µM

Cc1cnccn1
inactive: Potency [1] | Potency [5] | Potency [2] | Potency [3] | Potency [8] | Potency [6] | Potency [4] | Potency [7]

C#CC(O)CCC (stereo not given)
inactive: Potency [1] | Potency [2] | Potency [3] | Potency [8] | Potency [6] | Potency [4] | Potency [7]

CCC(C)(C)c1cc(O)c(C(C)(C)CC)cc1O
inactive: Potency [2] | Potency [3] | Potency [8] | Potency [6] | Potency [4]
active: Potency [1] 17.2 µM | Potency [5] 68.6 µM | Potency [7] 6.86 µM

COC(=O)C1=C(C)NC(C)=C(C(=O)OCCCN2CCC(c3ccccc3)(c3ccccc3)CC2)C1c1cccc([N+](=O)[O-])c1 (stereo not given)
inactive: Potency [2] | Potency [3] | Potency [4]
active: Potency [1] 21.1 µM | Potency [8] 26.6 µM | Potency [7] 33.5 µM

CC1(C)COCN1
inactive: Potency [1] | Potency [2] | Potency [3] | Potency [8] | Potency [6] | Potency [4]

COCC(=O)O[C@]1(CCN(C)CCCc2nc3ccccc3[nH]2)CCc2cc(F)ccc2[C@@H]1C(C)C
inactive: Potency [3] | Potency [4]
active: Potency [1] 16.8 µM | Potency [8] 13.3 µM | Potency [6] 26.6 µM | Potency [7] 13.3 µM

O[C@@H](c1cc(C(F)(F)F)nc2c(C(F)(F)F)cccc12)[C@H]1CCCCN1
inactive: Potency [5] | Potency [2] | Potency [3] | Potency [4]
active: Potency [8] 29.8 µM | Potency [6] 29.8 µM | Potency [7] 23.7 µM

CCCCOCC
inactive: Potency [1] | Potency [2] | Potency [3] | Potency [8] | Potency [6] | Potency [4] | Potency [7]

CCCCN(CCCC)CCC(O)c1cc2c(Cl)cc(Cl)cc2c2cc(C(F)(F)F)ccc12 (stereo not given)
inactive: Potency [5] | Potency [2] | Potency [3] | Potency [8] | Potency [6] | Potency [4]

CCCCCCC(C)OC(=O)COc1nc(F)c(Cl)c(N)c1Cl (stereo not given)
inactive: Potency [8] | Potency [6] | Potency [4] | Potency [7]

COc1ccccc1OCCNCC(O)COc1cccc2[nH]c3ccccc3c12 (stereo not given)
active: Potency [8] 26.6 µM | Potency [7] 21.1 µM
inactive: Potency [2] | Potency [3] | Potency [4]

CCCCOc1ccc(C(=O)CCN2CCCCC2)cc1
inactive: Potency [5] | Potency [2] | Potency [3] | Potency [6] | Potency [4] | Potency [7]

CN(C)c1ccc(N=Nc2ccccc2C(=O)O)cc1
active: Potency [2] 8.63 µM | Potency [8] 21.7 µM | Potency [6] 24.3 µM | Potency [7] 2.17 µM
inactive: Potency [5] | Potency [3] | Potency [4]

CSc1c(Cl)c(Cl)c(Cl)c(Cl)c1Cl
inactive: Potency [3] | Potency [8] | Potency [6] | Potency [4] | Potency [7]

CCC1(c2cnc[nH]2)Cc2ccccc2C1
inactive: Potency [2] | Potency [8] | Potency [6] | Potency [4]

Cc1cccc(C)c1NC(=O)CN1CCN(CCCC(c2ccc(F)cc2)c2ccc(F)cc2)CC1
inactive: Potency [3] | Potency [4]

CCCCCCCC/C=C\CCCCCCCC(=O)NCc1ccc(O)c(OC)c1
inactive: Potency [2] | Potency [3] | Potency [8] | Potency [6] | Potency [4] | Potency [7]

NCCCCCCNCCCCCCN
inactive: Potency [5] | Potency [2] | Potency [4]

CC(C)c1ccc(O)c(C(C)C)c1
inactive: Potency [2] | Potency [3] | Potency [8] | Potency [6] | Potency [4] | Potency [7]

CCN(CC)CCNc1ccc(CO)c2sc3ccccc3c(=O)c12
active: Potency [7] 13.3 µM
inactive: Potency [5] | Potency [2] | Potency [3] | Potency [4]

CCN(CC)CCOc1ccc(C(O)(Cc2ccc(Cl)cc2)c2ccc(C)cc2)cc1 (stereo not given)
inactive: Potency [5] | Potency [2] | Potency [3] | Potency [4]
active: Potency [7] 5.96 µM

CCCCCCCCCCOCC(O)CN (stereo not given)
inactive: Potency [5] | Potency [3] | Potency [6] | Potency [4]

O=C=NCc1cccc(CN=C=O)c1
inactive: activity change, negative = inhibition [5] 2.93% [at 19 µM] | activity change, negative = inhibition [2] 3.12% [at 19 µM] | activity change, negative = cytotoxicity [3] 0.277% [at 19 µM] | viability change, negative = cytotoxic [8] 4.73% [at 19 µM] | viability change, negative = cytotoxic [6] -1.32% [at 19 µM] | activity change [4] -1.18% [at 18.9 µM, active compounds read high] | activity change, negative = inhibition [7] 11.1% [at 19 µM]

CC(=O)OC(OC(C)=O)c1ccc([N+](=O)[O-])o1
inactive: Potency [2]
active: Potency [8] 22.1 µM | Potency [6] 24.8 µM | Potency [7] 8.78 µM

O=C(Nc1ccc(Cl)c(Cl)c1)c1cc(Cl)cc(Cl)c1O
inactive: Potency [3] | Potency [4]
active: Potency [5] 3.44 µM | Potency [2] 1.22 µM | Potency [7] 3.86 µM

Nc1cc(Cl)c([N+](=O)[O-])cc1O
inactive: Potency [2] | Potency [3] | Potency [4]

CC(=O)c1ccccc1N
inactive: Potency [5] | Potency [2] | Potency [8] | Potency [6] | Potency [4] | Potency [7]

c1ccc(Nc2cccc3ccccc23)cc1
inactive: Potency [2] | Potency [3] | Potency [8] | Potency [6] | Potency [4]

Cc1cc2c(C(C)C)c(O)c(O)c(C=O)c2c(O)c1-c1c(C)cc2c(C(C)C)c(O)c(O)c(C=O)c2c1O
inactive: Potency [5] | Potency [2] | Potency [3] | Potency [4]

COc1cc(C(=O)NS(=O)(=O)c2ccccc2C)ccc1Cc1cn(C)c2ccc(NC(=O)OC3CCCC3)cc12
inactive: Potency [3] | Potency [8] | Potency [6] | Potency [4] | Potency [7]

S=C(SSSSSSC(=S)N1CCCCC1)N1CCCCC1
inactive: activity change, negative = inhibition [2] -8.72% [at 19 µM] | activity change [4] -10.5% [at 18.9 µM, active compounds read high]
active: Potency [8] 5.35 µM | Potency [6] 7.56 µM

CN(C)CCCN1c2ccccc2Sc2ccc(C(F)(F)F)cc21
active: Potency [7] 29.8 µM
inactive: Potency [2] | Potency [3] | Potency [8] | Potency [4]

C[C@@]12C(=O)OC(=O)[C@]1(C)C1CCC2O1
active: Potency [5] 6.68 µM | Potency [8] 1.5 µM | Potency [6] 3.76 µM | Potency [7] 1.68 µM
inactive: Potency [2] | Potency [4]

Cc1c(C)n(Cc2ccccc2)c2ccc(C(=O)OCCN(C)C)cc12
active: Potency [7] 6.68 µM
inactive: Potency [3] | Potency [6] | Potency [4]

Cc1ccc(CCn2c3c(c4cc(Cl)ccc42)CN(C)CC3)cn1
inactive: Potency [5] | Potency [2] | Potency [3] | Potency [4]

COc1ccc2sc(C(=O)Nc3nnn[nH]3)c(OC(C)C)c2c1
active: Potency [5] 30.5 µM | Potency [8] 27.2 µM
inactive: Potency [2] | Potency [3] | Potency [4]

CC1CCCCN1CCCOC(=O)c1ccc(OC2CCCCC2)cc1 (stereo not given)
inactive: Potency [2] | Potency [3] | Potency [8] | Potency [6] | Potency [4]

C=CC(=O)OCCOCC(CC)(COCCOC(=O)C=C)COCCOC(=O)C=C
active: Potency [8] 5.67 µM | Potency [6] 7.14 µM | Potency [4] 16 µM | Potency [7] 5.67 µM
inactive: Potency [2]

CO[C@H]1C=CO[C@@]2(C)Oc3c(C)c(O)c4c(O)c(cc(O)c4c3C2=O)NC(=O)/C(C)=C\C=C/[C@H](C)[C@H](O)[C@@H](C)[C@@H](O)[C@@H](C)[C@H](OC(C)=O)[C@@H]1C
active: Potency [5] 54.9 µM | Potency [8] 13.8 µM | Potency [6] 15.5 µM | Potency [7] 13.8 µM
inactive: Potency [2] | Potency [3] | Potency [4]

CC(C)(C)c1cc(/C=C2\SC(=N)NC2=O)cc(C(C)(C)C)c1O
inactive: Potency [2] | Potency [3] | Potency [8] | Potency [6] | Potency [4]

Cc1cc(C)c(C=O)c(C)c1
inactive: Potency [5] | Potency [2] | Potency [8] | Potency [6] | Potency [4] | Potency [7]

CC1=CCC(=O)O1
inactive: Potency [5] | Potency [3] | Potency [8] | Potency [6] | Potency [4] | Potency [7]

CN1[C@@H]2CC[C@@H]1CC(OC(=O)C(CO)c1ccccc1)C2 (stereo not given in full)
inactive: Potency [2] | Potency [3] | Potency [8] | Potency [6] | Potency [7]

C=C(c1ccc(C(=O)O)cc1)c1cc2c(cc1C)C(C)(C)CCC2(C)C
inactive: Potency [2] | Potency [3] | Potency [8] | Potency [6] | Potency [4] | Potency [7]
active: Potency [5] 12.2 µM

Oc1ccc(-c2ccc(O)cc2)cc1
inactive: Potency [3] | Potency [4]
active: Potency [7] 6.15 µM
